# In the supplement of paper PMC12067093, “Discovery and optimisation of a covalent ligand for TRIM25 and its application to targeted protein ubiquitination” (Chemical Science, 2025):
# The full data set covers some 21,000 targets. This sample favours those with the largest changes.
# Compound: CC1Cc2ccccc2N1C(=O)C1CCCN(C1)C(=O)CCl (mixture of isomers) [TRIM25 ligand 11 (diastereomer mixture)]
# Assay: probe-labelled cysteine peptide fold change vs DMSO (competition) (log2 fold change); higher = less target engagement (more negative = stronger competition)
# Details: 10 µM; THP-1; incubation time: 4 h
# 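Note: competitive chemoproteomic profiling in live THP-1 cells with an iodoacetamide desthiobiotin (IA-DTB) probe, comparing probe-labelled peptide intensities in compound-treated cells against DMSO-treated controls.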
row,Target,probe-labelled cysteine peptide fold change
1,EDC4_Q6P2E9_838_ETCSTLAESPR (UniProt Q6P2E9),-0.0668
2,FGD3_Q5JSP0_284_QEVCGNLTLQHHMLEPVQR (UniProt Q5JSP0),0.0112
3,ECM1_Q16610_269_FSCFQEEAPQPHYQLR (UniProt Q16610),0.855
4,FBN2_P35556_941_CELDTACPR (UniProt P35556),0.213
5,FAM111B_Q6SJ93_212_LCIYALK (UniProt Q6SJ93),-0.05
6,EXOC5_O00471_194_YHDLECQLIQEFTSAQR (UniProt O00471),0.139
7,FASN_P49327_2369_AKLTPGCEAEAETEAICFFVQQFTDMEHNR (UniProt P49327),-0.0758
8,EPRS_P07814_1301+1309_VACVQVVIIPCGITNALSEEDK (UniProt P07814),-0.162
9,EPHX2_P34913_232_VTGIQLLNTPAPLPTSCNPSDMSHGYVTVKPR (UniProt P34913),0.149
10,EIF3M_Q7L2H7_52_GAEISEENSEGGLHVDLAQIIEACDVCLKEDDK (UniProt Q7L2H7),0.0157
11,FTH1_P02794_91_KPDCDDWESGLNAMECALHLEK (UniProt P02794),0.166
12,FAM241A_Q8N8J7_2_CSAGELLR (UniProt Q8N8J7),0.306
13,EIF1B_O60739_69_FACNGTVIEHPEYGEVIQLQGDQRK<|>EIF1_P41567_69_FACNGTVIEHPEYGEVIQLQGDQRK (UniProt P41567+O60739),-0.358
14,FUBP3_Q96I24_366_CGLVIGK (UniProt Q96I24),-0.0888
15,FECH_P22830_403_QLTLSCPLCVNPVCR (UniProt P22830),0.0323
16,EIF3K_Q9UBQ5_87_CMIDQAHQEERPIR (UniProt Q9UBQ5),0.0313
17,FAM98B_Q52LJ0_220_INDALSCEYECR (UniProt Q52LJ0),-0.00202
18,EIPR1_Q53HC9_95_VLTCAAVWR (UniProt Q53HC9),0.109
19,ELP3_Q9H9T3_456_CSEETFR (UniProt Q9H9T3),0.298

row,Target,probe-labelled cysteine peptide fold change
1,EHHADH_Q08426_227+233_QHPGCLAQEACVR (UniProt Q08426),0.147
2,EXOSC8_Q96B26_60_LGNTTVICGVK (UniProt Q96B26),0.0322
3,ENOSF1_Q7L5Y1_67_GTEVVVCAVNALAHHVLNK (UniProt Q7L5Y1),-0.0438
4,FNBP1_Q96RU3_511_RQSGLYDSQNPPTVNNCAQDR (UniProt Q96RU3),0.269
5,FUBP3_Q96I24_109_IQAESGCK (UniProt Q96I24),0.00832
6,ELP5_Q8TE02_151_LPCTTLCQVLHAVSHQDSCPGDSSSVGK (UniProt Q8TE02),0.0565
7,FLNB_O75369_991_KVVPCLVTPVTGR (UniProt O75369),-0.0645
8,EIF1_P41567_94_NICQFLVEIGLAKDDQLK (UniProt P41567),-1.14
9,EFTUD2_Q15029_476_IEHTYTGGVDSDLGEAMSDCDPDGPLMCHTTK (UniProt Q15029),-0.11
10,EEF1A1_P68104_411_FLKSGDAAIVDMVPGKPMCVESFSDYPPLGR (UniProt P68104),0.947
11,ETFDH_Q16134_387_LTFPGGLLIGCSPGFMNVPK (UniProt Q16134),-0.688
12,FAR2_Q96K12_104+111_EDMQELLSCTNIIFHCAATVR (UniProt Q96K12),0.0855
13,FH_P07954_434_LLGDASVSFTENCVVGIQANTER (UniProt P07954),-0.504
14,F2_P00734_407_WVLTAAHCLLYPPWDK (UniProt P00734),0.631
15,FRRS1_Q6ZNA5_107_NAEDLNGPPIGSFTLIDSEVSQLLTCEDIQGSAVSHR (UniProt Q6ZNA5),0.66
16,FAM111B_Q6SJ93_351_NYYFCSLPR (UniProt Q6SJ93),-0.00273
17,F2_P00734_564_RGDACEGDSGGPFVMK (UniProt P00734),0.606
18,EIF3D_O15371_438_WTCCALLAGSEYLK (UniProt O15371),-0.0143
19,FHL2_Q14192_275_GFLTERDDILCPDCGK (UniProt Q14192),-0.0813
